From PubChem BioAssay (NCATS)
“And” between values parts separate entries of the source, which are not always exact repeats. Identical values can stand only once. Results filed as inconclusive are left out. Where a structure was tested more than once in an assay, its records may differ in their call. The source made the active and inactive calls. Unless noted, calls follow the shape of the full dose curve.

Assays:
[1] = Primary qHTS for inhibitors of SARS-S pseudo-typed particle cell entry (AID 1479145); conditions: SARS-S pseudotyped particle cell entry, luciferase reporter; series mostly up to 57.1 µM; also: nearly all actives have a fitted effect of over 45% in size; as to activity change, negative = inhibition: % is scaled to controls: 0 for no effect and ±100 for the full control effect
[2] = Primary qHTS for Huh7 cytotoxicity: counterscreen for inhibitors of MERS-S pseudotyped particle cell entry (AID 1479147); conditions: cell viability read-out; series mostly up to 57.1 µM
[3] = Primary qHTS for inhibitors of MERS-S pseudo-typed particle cell entry (AID 1479149); conditions: MERS-S pseudotyped particle entry, luciferase; series mostly up to 57.1 µM; also: nearly all actives have a fitted effect of over 60% in size; also: potency is read from the fitted curve at half-maximal effect; as to activity change, negative = inhibition: % is scaled to controls: 0 for no effect and ±100 for the full control effect
[4] = Primary qHTS for Vero E6 cytotoxicity: counterscreen for inhibitors of SARS-S pseudo-typed particle cell entry (AID 1479150); conditions: cell viability; series mostly up to 57.1 µM
[5] = Primary qHTS for inhibitors of La Crosse Virus (LACV) - induced cell death in SH-SY5Y cells (AID 1508616; active = well fitted curve in the direction sought with a large enough effect; an effect the other way counts as inactive or inconclusive;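 also: top concentration of the series differs between compounds; 0% = infected DMSO wells and 100% = uninfected DMSO wells; higher means more rescue of cells from virus-induced death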); conditions: SH-SY5Y LACV cytopathicity rescue, ATP luminescence, 6 d; series mostly up to 4.29 µM
Outline: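 SH-SY5Y, 6000 cells/well; cpd via pin tool in DMSO; LACV 0.01 MOI; 6 d 37C 5% CO2; ATPLite, 5 min RT; luminescence normalized to ±virus DMSO controls.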

[6] = molecular target: Calcium and integrin-binding protein 1 (Homo sapiens) (UniProt Q99828); assay: Primary qHTS for Identification of Calcium Integrin Binding Protein 1 (CIB1) Competitor (AID 1508620; active = well fitted curve in the direction sought with a large enough effect; an effect the other way counts as inactive or inconclusive;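 also: GST tagged CIB1 binding a fluorescein labelled alphaIIb integrin peptide tracer; top concentration of the series differs between compounds; % is scaled to controls: 0 for no effect and ±100 for the full control effect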); conditions: CIB1-GST / FITC-alphaIIb peptide fluorescence polarization; series mostly up to 114 µM
Chain of Calcium and integrin-binding protein 1 (Homo sapiens) (Q99828 whole entry, looked up): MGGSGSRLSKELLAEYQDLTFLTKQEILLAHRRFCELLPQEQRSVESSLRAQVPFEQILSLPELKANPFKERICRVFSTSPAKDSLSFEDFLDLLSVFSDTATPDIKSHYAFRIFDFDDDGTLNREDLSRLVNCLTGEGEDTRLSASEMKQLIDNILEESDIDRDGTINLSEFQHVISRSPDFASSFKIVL
Outline: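 CIB1-GST (1 uM final) and compound incubated 15 min at room temperature before adding FITC-alphaIIb peptide tracer (100 nM final). Competition for binding read by fluorescence polarization (ex 480, em 540) after another 15 min at room temperature.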

[7] = Confirmatory qHTS for VERO E6 Cytotoxicity Assay: Counterscreen for SARS-CoV-2 CPE Assay (AID 1508605); conditions: cell viability luminescence; series mostly up to 20 µM; also: nearly all actives have a fitted effect of over 60% in size; also: potency is read from the fitted curve at half-maximal effect
[8] = Confirmatory qHTS for activators (rescue) of SARS-CoV-2 Cytopathic Effect (CPE) (AID 1508606); conditions: Vero E6 SARS-CoV-2 CPE rescue, viability luminescence; series mostly up to 20 µM; also: potency is read from the fitted curve at half-maximal effect; nearly all actives have a fitted effect of over 70% in size
[9] = molecular target: Calcium and integrin-binding protein 1 (Homo sapiens) (UniProt Q99828); assay: Validation qHTS for Identification of Calcium Integrin Binding protein 1 (CIB1) Competitor (AID 1508618; active = well fitted curve in the direction sought with a large enough effect; an effect the other way counts as inactive or inconclusive; also: % is scaled to controls: 0 for no effect and ±100 for the full control effect); conditions: CIB1-GST / FITC-alphaIIb peptide fluorescence polarization; series mostly up to 114 µM
Outline: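 CIB1-GST (1 uM final) in 5 mM HEPES pH 7.4, 125 mM NaCl, 5 mM CaCl2, 0.01% Tween20 was preincubated 15 min at room temperature with compound (up to 114 uM), then FITC-alphaIIb peptide (100 nM) added for 15 min; fluorescence polarization read.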

C=CCN1CC[C@]23c4c5ccc(O)c4O[C@H]2C(=O)CC[C@@]3(O)[C@H]1C5
inactive: Potency [1] | Potency [2] | Potency [3] | Potency [4] | Potency [5] | Potency [6]

CCOC(=O)C1=C(C)NC(C)=C(C(=O)OC)C1c1cccc(Cl)c1Cl (centres undefined)
inactive: Potency [1] | Potency [2] | Potency [3] | Potency [4]

COc1cc2c(cc1OC)[C@@H]1CC(=O)[C@@H](CC(C)C)CN1CC2
inactive: Potency [1] | Potency [2] | Potency [3] | Potency [4]

O=P1(NCCCl)OCCCN1CCCl (centres undefined)
inactive: Potency [1] | Potency [2] | Potency [3] | Potency [4] | Potency [5] | Potency [6]

COc1cc(Cc2cnc(N)nc2N)cc(OC)c1OC
inactive: Potency [1] | Potency [2] | Potency [3] | Potency [4]

C[N+]1(C)CCC(OC(=O)C(O)(c2ccccc2)C2CCCC2)C1 (centres undefined)
inactive: Potency [1] | Potency [2] | Potency [3] | Potency [4]

CC[C@@H](CO)NC(=O)[C@@H]1C=C2c3cccc4[nH]cc(c34)C[C@H]2N(C)C1
inactive: Potency [1] | Potency [2] | Potency [3] | Potency [4] | Potency [5]

CCn1cc(C(=O)O)c(=O)c2cc(F)c(N3CCNCC3)cc21
inactive: Potency [1] | Potency [2] | Potency [3] | Potency [4]

CC(C)NCC(O)c1ccc(O)c(O)c1 (centres undefined)
inactive: Potency [1] | Potency [2] | Potency [3] | Potency [4]

Cc1c(O)cccc1C(=O)N[C@@H](CSc1ccccc1)[C@H](O)CN1C[C@H]2CCCC[C@H]2C[C@H]1C(=O)NC(C)(C)C
active: Potency [7] 12.6 µM | Potency [8] 3.16 µM
inactive: Potency [1] | Potency [2] | Potency [3] | Potency [4]

CN(C)[C@@H]1C(=O)C(C(N)=O)=C(O)[C@@]2(O)C(=O)C3=C(O)c4c(O)cccc4[C@@](C)(O)[C@H]3C[C@@H]12
inactive: Potency [1] | Potency [2] | Potency [3] | Potency [4] | Potency [5] | Potency [6]

Cc1ncc(CNC(=O)N(CCCl)N=O)c(N)n1
inactive: Potency [1] | Potency [2] | Potency [3] | Potency [4] | Potency [5] | Potency [9] | Potency [6]

Cc1cn([C@H]2C=C[C@@H](CO)O2)c(=O)[nH]c1=O
inactive: Potency [1] | Potency [2] | Potency [3] | Potency [4]

Oc1cccc2cccnc12
inactive: Potency [1] | Potency [2] | Potency [4] | Potency [5] | Potency [6]
inactive and 3.55 µM (active): Potency [3]

CC1=NS(=O)(=O)c2cc(Cl)ccc2N1
inactive: Potency [1] | Potency [2] | Potency [3] | Potency [4]

OCCOc1ccccc1
inactive: Potency [1] | Potency [2] | Potency [3] | Potency [4] | Potency [5] | Potency [6]

Clc1ccc2c(c1)C(N1CCNCC1)=Nc1ccccc1O2
inactive: Potency [1] | Potency [2] | Potency [3] | Potency [4] | Potency [7]

CCN(C)C(=O)Oc1cccc([C@H](C)N(C)C)c1
inactive: Potency [1] | Potency [2] | Potency [3] | Potency [4]

CCOC(=O)c1ncn2c1CN(C)C(=O)c1cc(F)ccc1-2
inactive: Potency [1] | Potency [2] | Potency [3] | Potency [4]

Cc1ccc2c(n1)Oc1ccc(C(C)C(=O)OCC(=O)N(C)C)cc1C2 (centres undefined)
inactive: Potency [1] | Potency [2] | Potency [3] | Potency [4]

O=c1[nH]cc(F)c(=O)[nH]1
inactive: Potency [1] | Potency [2] | Potency [4]
active: Potency [3] 8.91 µM

N[C@@H]1C[C@H]1c1ccccc1
inactive: Potency [1] | Potency [2] | Potency [3] | Potency [4] | Potency [5] | Potency [6]

COc1cc2nc(N3CCN(C(=O)C4CCCO4)CC3)nc(N)c2cc1OC (centres undefined)
inactive: Potency [1] | Potency [2] | Potency [3] | Potency [4]

Cc1ccc(S(=O)(=O)NC(=O)NN2CC3CCCC3C2)cc1 (centres undefined)
inactive: Potency [1] | Potency [2] | Potency [3] | Potency [4]

CN1CCN(C(=O)O[C@H]2c3nccnc3C(=O)N2c2ccc(Cl)cn2)CC1
inactive: Potency [1] | Potency [2] | Potency [3] | Potency [4] | Potency [5] | Potency [6]

CO/N=C1\CN(c2nc3c(cc2F)c(=O)c(C(=O)O)cn3C2CC2)CC1CN (centres undefined)
inactive: Potency [1] | Potency [2] | Potency [3] | Potency [4]

NCC(CC(=O)O)c1ccc(Cl)cc1 (centres undefined)
inactive: activity change, negative = inhibition [1] -11.8% [at 0.573 µM] | outcome [2] inactive [at 0.573 µM] | outcome [3] inactive [at 0.573 µM] | outcome [4] inactive [at 0.573 µM] | Potency [5] | Potency [9] | activity change, negative = inhibition [6] 5.6% [at 1.07 µM]

CC1=C(C(=O)O)N2C(=O)[C@@H](NC(=O)[C@H](N)c3ccccc3)[C@H]2SC1
inactive: Potency [1] | Potency [2] | Potency [3] | Potency [4]

CCCN(CCC)S(=O)(=O)c1ccc(C(=O)O)cc1
inactive: Potency [1] | Potency [2] | Potency [3] | Potency [4]

C[C@@H](O)[C@H]1C(=O)N2C(C(=O)O)=C(S[C@@H]3CN[C@H](C(=O)N(C)C)C3)[C@H](C)[C@H]12
inactive: Potency [1] | Potency [2] | Potency [3] | Potency [4]
